In PubChem BioAssay (NCATS):
Records with an inconclusive call do not appear. Active and inactive are the calls of the source. Unless noted, calls follow the shape of the dose curve; as a rule, active = well fitted curve in the direction sought with a large enough effect; inconclusive = small, poorly fitted or top-dose-only effect, or another doubt; inactive = no such curve, though single readings can be large; an effect the other way counts as inactive or inconclusive.

Assays:
[1] = target: M-phase phosphoprotein 8 (Homo sapiens) (UniProt Q99549); test: qHTS Validation Assay for Inhibitors for MPP8 Chromodomain Interactions with Methylated Histone Tails (AID 488949); also: nearly all actives have a fitted effect of over 55% in size; also: potency is read from the fitted curve at half-maximal effect
Method in brief: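 MPP8 (50 nM) was preincubated with biotinylated H3(1-18)K9me3 peptide (50 nM) in PBS pH 7.4, 0.01% Tween-20 for 30 min at room temperature, then with compounds for 30 min; binding was detected by AlphaScreen.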

[2] = target: Chromobox protein homolog 1 (Homo sapiens) (UniProt P83916); test: qHTS Validation Assay for Inhibitors of HP1-beta Chromodomain Interactions with Methylated Histone Tails (AID 488953); also: nearly all actives have a fitted effect of over 50% in size; also: potency is read from the fitted curve at half-maximal effect
Method in brief: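 Compounds pinned into a preassembled complex of HP1-beta and trimethyl-K9 histone H3(1-18) biotin peptide (50 nM each; PBS pH 7.4, 0.01% Tween-20). After 30 min, bead-based AlphaScreen detection followed.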

[3] = target: Methanococcus maripaludis chaperonin (MmCpn) (UniProt Q6LX38); test: High-Throughput Screening for Modulators of Cytosolic Chaperonin Activity: MmCpn Primary Screen (AID 488978);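 also: 50 nM MmCpn enzyme hydrolysing 30 µM ATP at 37 °C; 0% is about no effect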
Method in brief: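 MmCpn (50 nM final) was preincubated with compound 5 min at RT, then 30 uM ATP (final) was added and the reaction ran 10 min at 37C. ADP produced was detected by Transcreener HTRF (ex 320 nm; em 590/665 nm).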

[4] = target: D(1A) dopamine receptor (Homo sapiens) (UniProt P21728); test: HTS Assay for Allosteric Agonists of the Human D1 Dopamine Receptor: Primary Screen for Potentiators (AID 488982); also: 0% is about no effect
Method in brief: (§1)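 Tetracycline-induced HEK293 Trex D1 cells with forced coupling to calcium, loaded with no-wash calcium dye; kinetic fluorescence read 180 s after compound addition for agonism, then a further 180 s after an EC20 dopamine challenge for potentiation.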

[5] = target: D(1A) dopamine receptor (Homo sapiens) (UniProt P21728); test: HTS Assay for Allosteric Agonists of the Human D1 Dopamine Receptor: Primary Screen for Antagonists (AID 488983);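 also: calcium flux response to an EC80 dopamine challenge measured with no-wash dye; % is scaled to controls: 0 for no effect and ±100 for the full control effect; nearly all actives have a fitted effect of over 65% in size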
Method in brief: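 In this primary screen, compounds are applied to calcium-dye-loaded HEK293 T-REx cells with force-coupled D1 expression induced overnight at 30 C. An EC80 of dopamine follows the 180 s compound phase, and calcium is monitored for a further 180 s.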

[6] = Validation screen for small molecules that induce genotoxicity in human embryonic kidney (HEK293T) cells expressing luciferase-tagged ELG1 (AID 493106); also: 0% is about no effect
Method in brief: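 In this validation screen, increased ELG1-luciferase signal flags compounds causing genetic stress. HEK293T reporter cells are treated 16 hr (37 °C, 5% CO2), developed with ONE-Glo for 30 min at room temperature, and imaged on a CCD-based reader.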

[7] = target: ATPase family AAA domain-containing protein 5 (Homo sapiens) (UniProt Q96QE3); test: Validation screen for small molecules that inhibit ELG1-dependent DNA repair in human embryonic kidney (HEK293T) cells expressing luciferase-tagged ELG1 (AID 493107);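 also: cells co-treated with the DNA-damaging agent 5-fluorouridine alongside compound; series mostly up to about 46 µM; % is scaled to controls: 0 for no effect and ±100 for the full control effect; inhibitors lower the ELG1-luciferase luminescence signal; nearly all actives have a fitted effect of over 70% in size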
Method in brief: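 Compounds reducing 5-fluorouridine-driven ELG1-luciferase signal in HEK293T cells were scored; exposure lasted 16 hr at 37 °C with luminescence detected via ONE-Glo.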

[8] = target: Thyrotropin-releasing hormone receptor (Homo sapiens) (UniProt P34981); test: qHTS for Small Molecule Agonists and Allosteric Enhancers of Human TRH Receptor: Validation Screen for Agonists (AID 493127;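 active = calcium activation more than 3 SD above the typical response in the agonist read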;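 also: intracellular calcium rise by fluo-8 fluorescence before TRH EC20 addition; 0% is about no effect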); details: TRH receptor agonist cell assay; at 2 µM; stronger effect = higher value
Method in brief: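 Kinetic fluorescence assay of agonist-induced calcium release: overnight-plated TRHR cells, room-temperature fluo-8 loading, baseline then compound addition with per-second reads.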

[9] = Nrf2 qHTS screen for inhibitors: Validation (AID 493153; active = well fitted inhibition curve with a large enough effect in the main read-out, with a control signal flat, not every such curve was filed as active); details: viability change: measured here: cytotoxicity max response
Method in brief: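 In this counterscreened reporter format, each well gives two signals: CellTiter-Fluor fluorescence for cytotoxicity and ARE-luciferase luminescence for Nrf2 function. A549 ARE_Fluc cells in 5% FBS OPTI-MEM were exposed to compound titrations for 18-24 h.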

[10] = qHTS for Inhibitors of Cell Surface uPA Generation: Validation Assay (AID 493164);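 also: RAW 264.7 macrophage cells exposed to compound for 18 h; 0% is about no effect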
Method in brief: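 Compounds are titrated over seven points (2.45 nM–38.3 uM final) onto pre-plated RAW 264.7 cells and incubated for 18 h. Retained intracellular ATP, measured with ATP-Lite, indicates blocked lethal factor entry.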

[11] = target: Galactokinase (Homo sapiens) (UniProt P51570); test: qHTS Validation Assay for Inhibitors of Human Galactokinase (GALK) (AID 493189); also: 0% is about no effect
Method in brief: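 GALK (5 nM) with 35 uM ATP and 100 uM galactose in HEPES pH8.0, MgCl2, NaCl, DTT, BSA; 1 h at room temperature. Residual ATP read by Kinase-Glo Plus luminescence after 10 min.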

[12] = Validation screen for small molecules that induce DNA re-replication in SW480 colon adenocarcinoma cells (AID 504364); also: 0% is about no effect
Method in brief: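 Hoechst-stained SW480 nuclei, imaged at 405 nm excitation after 48 hr compound exposure, were counted for elevated DNA content as the re-replication signal.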

[13] = target: Peptidyl-prolyl cis-trans isomerase NIMA-interacting 1 (Homo sapiens) (UniProt Q13526); test: qHTS Validation Assay to Find Inhibitors of Pin1 (AID 504536; active = well fitted inhibition curve with a large enough effect in the polarisation, with a control signal flat, not every such curve was filed as active; the % refers to the polarisation;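 also: 0% = full Pin1 enzyme wells and -100% = no-enzyme wells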)
Method in brief: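 Fluorescence polarization competition: compounds (titration) displace HiFluor-488-labeled Pin1-1b peptide from Pin1 (0.3 uM final) in pH 7.5 HEPES buffer with DTT, 10 min at room temperature; %Activity normalized to no-enzyme wells, curves fitted.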

[14] = target: Phosphoglycerate kinase, glycosomal (Trypanosoma brucei brucei) (UniProt P07378); test: qHTS Validation Assay to Find Inhibitors of Phosphoglycerate Kinase (AID 504547);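 also: control wells lack PGK and mark full inhibition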
Method in brief: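 Compounds are pinned into the substrate/PGK mixture, and GAPDH (100nM final) is added to start the reaction by producing 1,3-BPG. After 60 minutes at room temperature, Kinase-Glo Plus is added and luminescence is measured 10 minutes later.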

[15] = Inducers of the Endoplasmic Reticulum Stress Response (ERSR) in human glioma: Validation (AID 504836); also: 0% is about no effect
Method in brief: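 Stably transfected U87-MG glioma cells carrying a GRP78-based luciferase sensor; 16 h compound incubation. Luminescence end-point read 10 min after Bright-Glo addition at room temperature.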

[16] = target: D(1A) dopamine receptor (Homo sapiens) (UniProt P21728); test: HTS Assay for Allosteric Agonists of the Human D1 Dopamine Receptor: Primary Screen for Agonists (AID 488981); also: 0% is about no effect
Method in brief: as §1

[17] = target: Thyrotropin receptor (Homo sapiens) (UniProt P16473); test: qHTS Assay for Antagonists of the Thyroid Stimulating Hormone Receptor (AID 488980); also: series mostly up to about 58 µM; 0% is about no effect
Method in brief: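 HEK293 cells transfected with human TSHR, suspended in HEPES-buffered HBSS with 70 uM RO 20-1724, were treated with compounds plus TSH at EC80 (4 nM final). cAMP was measured by competitive HTRF (cryptate anti-cAMP antibody, cAMP-d2 acceptor).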

[18] = target: Transient receptor potential cation channel subfamily V member 1 (Homo sapiens) (UniProt Q8NER1); test: HTS Assay for Compounds that Act as Enhancers of the Vanilloid Receptor 1 (AID 488979); also: 0% is about no effect
Method in brief: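 TRPV1 cells loaded with Fluo-8 calcium dye; compound added and Ca2+ signal (ex 480/em 520 nm) followed 3 min, then capsaicin at EC20 added and read 2 more min to detect enhancement.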

[19] = target: phosphoglycerate mutase (Leishmania major) (UniProt Q4Q090); test: qHTS Validation Assay to Find Inhibitors of Phosphoglycerate Mutase (AID 504548);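 also: end-point luminescence from Kinase-GloPlus after the PGAM reaction; series mostly up to about 58 µM; % is scaled to controls: 0 for no effect and ±100 for the full control effect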
Method in brief: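 Inhibition of L. major PGAM was assessed by Kinase-GloPlus luminescence following a 45-minute room-temperature reaction with enzyme at 1.25nM final.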

Chain of Chromobox protein homolog 1 (Homo sapiens) (P83916 whole entry, looked up): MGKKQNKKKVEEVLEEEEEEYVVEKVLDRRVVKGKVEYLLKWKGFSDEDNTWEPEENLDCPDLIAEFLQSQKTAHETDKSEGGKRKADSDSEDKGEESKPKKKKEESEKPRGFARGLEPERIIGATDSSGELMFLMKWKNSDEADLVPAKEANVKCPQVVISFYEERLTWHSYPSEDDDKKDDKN
Chain of D(1A) dopamine receptor (Homo sapiens) (P21728 whole entry, looked up): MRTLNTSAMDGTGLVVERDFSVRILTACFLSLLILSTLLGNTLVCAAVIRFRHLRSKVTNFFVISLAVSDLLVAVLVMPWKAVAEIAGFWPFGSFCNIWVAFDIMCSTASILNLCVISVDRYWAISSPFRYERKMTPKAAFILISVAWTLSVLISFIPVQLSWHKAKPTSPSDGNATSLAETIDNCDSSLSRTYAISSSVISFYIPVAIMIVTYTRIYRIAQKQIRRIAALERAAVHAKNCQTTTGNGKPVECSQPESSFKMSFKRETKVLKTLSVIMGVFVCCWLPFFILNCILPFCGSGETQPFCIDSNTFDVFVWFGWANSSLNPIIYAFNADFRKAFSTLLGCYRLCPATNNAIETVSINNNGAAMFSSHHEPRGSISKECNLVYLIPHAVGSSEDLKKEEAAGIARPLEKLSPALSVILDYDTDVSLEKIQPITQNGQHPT
Chain of phosphoglycerate mutase (Leishmania major) (Q4Q090 1-553): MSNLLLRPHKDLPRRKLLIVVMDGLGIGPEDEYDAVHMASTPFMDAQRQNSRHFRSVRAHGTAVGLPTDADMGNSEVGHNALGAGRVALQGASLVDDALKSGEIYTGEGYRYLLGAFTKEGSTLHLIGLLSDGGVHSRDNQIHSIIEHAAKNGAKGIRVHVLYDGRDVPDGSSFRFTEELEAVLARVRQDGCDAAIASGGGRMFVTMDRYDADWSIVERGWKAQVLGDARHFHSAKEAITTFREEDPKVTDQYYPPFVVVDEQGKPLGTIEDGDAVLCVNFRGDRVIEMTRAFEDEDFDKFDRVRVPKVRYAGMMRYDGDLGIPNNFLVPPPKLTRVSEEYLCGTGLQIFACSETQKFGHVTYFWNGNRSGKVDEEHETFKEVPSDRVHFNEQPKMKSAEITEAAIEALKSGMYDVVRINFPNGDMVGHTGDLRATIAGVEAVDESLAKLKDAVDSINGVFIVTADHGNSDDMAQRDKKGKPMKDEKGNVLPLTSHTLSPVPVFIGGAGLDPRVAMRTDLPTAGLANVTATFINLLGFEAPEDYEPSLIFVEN
Chain of Phosphoglycerate kinase, glycosomal (Trypanosoma brucei brucei) (P07378 whole entry, looked up): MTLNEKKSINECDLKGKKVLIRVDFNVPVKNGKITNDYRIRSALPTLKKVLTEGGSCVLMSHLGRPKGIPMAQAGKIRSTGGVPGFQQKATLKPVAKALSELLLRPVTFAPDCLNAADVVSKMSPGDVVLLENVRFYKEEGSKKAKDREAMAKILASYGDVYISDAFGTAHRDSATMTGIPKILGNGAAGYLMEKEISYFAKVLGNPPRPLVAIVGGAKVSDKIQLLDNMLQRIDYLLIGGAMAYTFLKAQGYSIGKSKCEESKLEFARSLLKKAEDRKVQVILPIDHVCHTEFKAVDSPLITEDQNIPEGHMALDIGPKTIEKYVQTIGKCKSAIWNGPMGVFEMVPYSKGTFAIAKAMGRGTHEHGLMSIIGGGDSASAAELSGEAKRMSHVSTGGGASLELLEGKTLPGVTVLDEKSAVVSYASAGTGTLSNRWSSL
Chain of Thyrotropin receptor (Homo sapiens) (P16473 whole entry, looked up): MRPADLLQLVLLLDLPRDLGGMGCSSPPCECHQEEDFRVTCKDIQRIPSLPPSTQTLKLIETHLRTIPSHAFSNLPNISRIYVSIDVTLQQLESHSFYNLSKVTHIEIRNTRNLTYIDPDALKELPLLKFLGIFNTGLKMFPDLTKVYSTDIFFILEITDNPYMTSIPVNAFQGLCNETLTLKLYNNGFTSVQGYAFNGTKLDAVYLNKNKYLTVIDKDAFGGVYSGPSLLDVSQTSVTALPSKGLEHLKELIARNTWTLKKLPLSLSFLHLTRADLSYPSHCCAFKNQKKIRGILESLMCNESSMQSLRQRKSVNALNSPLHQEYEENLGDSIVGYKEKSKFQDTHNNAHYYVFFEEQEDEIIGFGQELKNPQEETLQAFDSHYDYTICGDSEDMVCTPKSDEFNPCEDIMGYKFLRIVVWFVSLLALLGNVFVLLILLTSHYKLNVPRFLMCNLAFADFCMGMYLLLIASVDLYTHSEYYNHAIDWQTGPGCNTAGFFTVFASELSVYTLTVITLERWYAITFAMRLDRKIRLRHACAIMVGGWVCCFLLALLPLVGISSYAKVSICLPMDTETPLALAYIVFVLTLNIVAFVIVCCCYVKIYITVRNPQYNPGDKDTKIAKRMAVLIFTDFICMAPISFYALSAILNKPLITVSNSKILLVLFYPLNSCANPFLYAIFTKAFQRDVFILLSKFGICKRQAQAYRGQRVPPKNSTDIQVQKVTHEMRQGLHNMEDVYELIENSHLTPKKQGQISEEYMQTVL
Chain of ATPase family AAA domain-containing protein 5 (Homo sapiens) (Q96QE3 whole entry, looked up, the tested form may be a part): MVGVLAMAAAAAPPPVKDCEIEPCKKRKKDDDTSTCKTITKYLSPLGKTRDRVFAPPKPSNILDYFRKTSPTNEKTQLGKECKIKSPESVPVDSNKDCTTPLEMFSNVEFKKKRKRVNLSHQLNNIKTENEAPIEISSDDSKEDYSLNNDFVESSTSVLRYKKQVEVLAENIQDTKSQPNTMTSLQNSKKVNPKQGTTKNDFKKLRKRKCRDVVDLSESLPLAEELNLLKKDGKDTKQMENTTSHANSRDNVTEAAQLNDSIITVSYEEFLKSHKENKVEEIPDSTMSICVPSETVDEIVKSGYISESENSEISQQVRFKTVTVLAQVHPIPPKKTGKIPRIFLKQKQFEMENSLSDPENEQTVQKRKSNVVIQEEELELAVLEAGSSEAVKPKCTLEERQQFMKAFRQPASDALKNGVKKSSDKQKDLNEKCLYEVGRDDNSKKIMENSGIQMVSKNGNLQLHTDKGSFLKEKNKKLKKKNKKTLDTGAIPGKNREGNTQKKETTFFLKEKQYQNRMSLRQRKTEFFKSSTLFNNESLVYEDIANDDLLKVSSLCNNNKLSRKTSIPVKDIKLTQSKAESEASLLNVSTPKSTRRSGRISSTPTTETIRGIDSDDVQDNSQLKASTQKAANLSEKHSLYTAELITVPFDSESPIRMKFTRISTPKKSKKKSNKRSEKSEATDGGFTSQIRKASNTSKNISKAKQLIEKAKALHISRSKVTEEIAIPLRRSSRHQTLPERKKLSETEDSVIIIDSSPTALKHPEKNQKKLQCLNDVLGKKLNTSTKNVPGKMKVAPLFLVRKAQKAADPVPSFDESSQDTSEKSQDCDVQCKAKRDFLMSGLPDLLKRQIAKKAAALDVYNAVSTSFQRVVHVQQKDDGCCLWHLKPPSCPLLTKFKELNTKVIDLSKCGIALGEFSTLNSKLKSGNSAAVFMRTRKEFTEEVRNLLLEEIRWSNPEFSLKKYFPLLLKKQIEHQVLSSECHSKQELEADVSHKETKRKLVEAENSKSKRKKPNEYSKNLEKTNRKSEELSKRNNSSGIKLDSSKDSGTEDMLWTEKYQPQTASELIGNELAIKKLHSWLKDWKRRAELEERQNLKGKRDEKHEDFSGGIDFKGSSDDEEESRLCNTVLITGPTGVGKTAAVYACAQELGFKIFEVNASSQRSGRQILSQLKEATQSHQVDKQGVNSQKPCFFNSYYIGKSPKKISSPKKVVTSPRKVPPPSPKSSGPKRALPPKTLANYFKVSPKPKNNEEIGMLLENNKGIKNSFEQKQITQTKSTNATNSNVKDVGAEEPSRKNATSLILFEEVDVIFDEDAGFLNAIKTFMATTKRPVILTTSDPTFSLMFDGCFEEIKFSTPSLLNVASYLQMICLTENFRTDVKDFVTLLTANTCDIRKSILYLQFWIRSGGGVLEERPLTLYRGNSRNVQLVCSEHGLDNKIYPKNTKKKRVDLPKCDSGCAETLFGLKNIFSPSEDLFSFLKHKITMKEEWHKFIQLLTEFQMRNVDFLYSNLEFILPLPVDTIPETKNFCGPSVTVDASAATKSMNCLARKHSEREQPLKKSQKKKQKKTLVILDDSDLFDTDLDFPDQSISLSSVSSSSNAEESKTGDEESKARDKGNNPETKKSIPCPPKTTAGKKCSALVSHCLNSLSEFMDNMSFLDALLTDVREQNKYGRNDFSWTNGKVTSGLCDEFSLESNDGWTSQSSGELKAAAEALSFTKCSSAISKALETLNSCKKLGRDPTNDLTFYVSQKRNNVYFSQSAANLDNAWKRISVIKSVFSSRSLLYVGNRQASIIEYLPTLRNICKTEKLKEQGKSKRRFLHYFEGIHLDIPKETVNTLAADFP
Chain of Methanococcus maripaludis chaperonin (MmCpn) (Q6LX38 1-543): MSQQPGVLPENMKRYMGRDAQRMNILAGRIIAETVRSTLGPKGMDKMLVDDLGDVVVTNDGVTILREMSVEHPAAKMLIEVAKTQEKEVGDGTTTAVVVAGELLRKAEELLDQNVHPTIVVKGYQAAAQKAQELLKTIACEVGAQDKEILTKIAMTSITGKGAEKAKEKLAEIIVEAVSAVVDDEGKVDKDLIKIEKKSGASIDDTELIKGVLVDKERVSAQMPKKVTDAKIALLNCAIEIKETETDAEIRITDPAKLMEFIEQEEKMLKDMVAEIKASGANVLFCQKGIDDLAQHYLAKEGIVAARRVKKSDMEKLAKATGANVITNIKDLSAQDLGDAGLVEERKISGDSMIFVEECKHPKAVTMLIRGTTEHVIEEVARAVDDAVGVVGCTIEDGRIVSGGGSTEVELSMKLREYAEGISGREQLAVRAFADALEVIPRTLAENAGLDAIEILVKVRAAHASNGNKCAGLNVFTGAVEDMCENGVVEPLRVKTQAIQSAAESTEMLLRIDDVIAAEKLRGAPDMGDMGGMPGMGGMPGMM
Chain of Peptidyl-prolyl cis-trans isomerase NIMA-interacting 1 (Homo sapiens) (Q13526 whole entry, looked up): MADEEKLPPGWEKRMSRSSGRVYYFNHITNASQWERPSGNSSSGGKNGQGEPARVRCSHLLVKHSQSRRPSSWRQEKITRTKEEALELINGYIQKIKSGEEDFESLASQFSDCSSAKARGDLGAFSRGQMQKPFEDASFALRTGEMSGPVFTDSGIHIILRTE

CC(Cc1ccc(O)cc1)NCC(O)c1cc(O)cc(O)c1 (stereo not drawn)
-4.39%: viability change [9]
inactive: Potency [1] | Potency [2] | outcome [3] | outcome [4] | Potency [5] | outcome [6] | Potency [7] | activation [8] 0.688% | outcome [9] | outcome [10] | outcome [11] | outcome [12] | outcome [13] | outcome [14] | Potency [15]

NC(=O)CN1CC(O)CC1=O (stereo not drawn)
inactive: Potency [1] | Potency [2] | outcome [3] | Potency [16] | outcome [4] | Potency [5] | outcome [6] | Potency [7] | activation [8] 1.25% | outcome [9] | outcome [10] | outcome [11] | outcome [12] | outcome [13] | outcome [14] | Potency [15]
1.59%: viability change [9]

NC(=NCCC[C@H](N)C(=O)O)N[N+](=O)[O-]
3.87%: viability change [9]
inactive: Potency [1] | Potency [2] | outcome [3] | outcome [4] | Potency [5] | outcome [6] | Potency [7] | activation [8] 0.625% | outcome [9] | outcome [10] | outcome [11] | outcome [12] | outcome [13] | outcome [14] | Potency [15]

Clc1cnc(Oc2ccc(Oc3ncc(Cl)cc3Cl)cc2)c(Cl)c1
inactive: Potency [1] | Potency [2] | outcome [3] | outcome [17] | outcome [4] | Potency [5] | outcome [6] | Potency [7] | outcome [9] | outcome [10] | outcome [11] | outcome [12] | outcome [13] | outcome [14] | Potency [15]
3.25%: viability change [9]

c1ccc(CCCN2CCN(CCOC(c3ccccc3)c3ccccc3)CC2)cc1
active: Potency [1] 39.8 µM | Potency [2] 0.0084 µM
inactive: outcome [3] | Potency [16] | outcome [4] | outcome [6] | activation [8] 0.0625% | outcome [9] | outcome [10] | outcome [11] | outcome [13] | outcome [14] | Potency [15]
-4.56%: viability change [9]

O=C(O)[C@@H]1CCN1
inactive: Potency [1] | Potency [2] | outcome [3] | outcome [17] | outcome [4] | Potency [5] | outcome [6] | Potency [7] | activation [8] 0.75% | outcome [9] | outcome [10] | outcome [11] | outcome [12] | outcome [13] | outcome [14] | Potency [15]
8.8%: viability change [9]

C#CCOC(=O)C1=CCCN(C)C1
inactive: Potency [1] | Potency [2] | outcome [3] | outcome [18] | Potency [16] | outcome [4] | Potency [5] | outcome [6] | Potency [7] | activation [8] 3.19% | outcome [9] | outcome [10] | outcome [11] | outcome [12] | outcome [13] | outcome [14] | Potency [15]
-2.85%: viability change [9]

NC(N)=NOCCC(N)C(=O)O (stereo not drawn)
inactive: Potency [1] | Potency [2] | outcome [3] | outcome [4] | Potency [5] | outcome [6] | Potency [7] | activation [8] 0.375% | outcome [9] | outcome [10] | outcome [11] | outcome [12] | outcome [13] | outcome [14] | outcome [19] | Potency [15]
0.756%: viability change [9]

c1ccc2sc(C3(N4CCCCC4)CCCCC3)cc2c1
-6.89%: viability change [9]
inactive: Potency [1] | Potency [2] | outcome [3] | outcome [18] | outcome [4] | outcome [6] | Potency [7] | activation [8] -13.1% | outcome [9] | outcome [10] | outcome [11] | outcome [12] | outcome [13] | outcome [14] | Potency [15]

Cn1cnc(CCN)c1
inactive: Potency [1] | Potency [2] | outcome [3] | outcome [18] | outcome [4] | Potency [5] | outcome [6] | Potency [7] | activation [8] 0.562% | outcome [9] | outcome [10] | outcome [11] | outcome [12] | outcome [13] | outcome [14] | Potency [15]
-10.2%: viability change [9]

NCCc1c[nH]c2ccccc12
inactive: Potency [1] | Potency [2] | outcome [3] | outcome [17] | Potency [16] | Potency [5] | outcome [6] | activation [8] -0.438% | outcome [9] | outcome [10] | outcome [11] | outcome [12] | outcome [13] | outcome [14] | Potency [15]
-0.0651%: viability change [9]

CC(C)NC(C)Cc1ccc(I)cc1 (stereo not drawn)
inactive: Potency [1] | Potency [2] | outcome [3] | Potency [16] | outcome [4] | Potency [5] | outcome [6] | Potency [7] | activation [8] 2.38% | outcome [9] | outcome [10] | outcome [11] | outcome [12] | outcome [13] | outcome [14] | outcome [19] | Potency [15]
2.82%: viability change [9]

O=C(O)CC[N+](=O)[O-]
inactive: Potency [1] | Potency [2] | outcome [3] | outcome [18] | outcome [4] | Potency [5] | outcome [6] | Potency [7] | outcome [10] | outcome [11] | outcome [12] | outcome [13] | outcome [14] | outcome [19] | Potency [15]
